The sample as a whole holds a higher share of hits than the screen did.
Shiga inhibitor: inhibitors of Shiga toxin in Vero cells. Vero cells, Shiga toxin protein synthesis inhibition reporter. inhibition, % at 38.7 µM. hit rate 9.2% among 290,000. AID 2315; in the data active means inhibition mostly above about 28%, no sharp cut-off; inactive means mostly below about 43%; further: 0% is about no effect
AMA1 RON2 block: inhibitors of Plasmodium falciparum AMA1-RON2 interaction | AlphaScreen AMA1-biotinylated RON2 peptide binding | Potency, µM (top dose mostly 58.2 µM), inactives show at the highest dose activity change, negative = inhibition, actives largely listed as inhibitors | hit rate 0.2% among 360,000 | AID 720542; active means well fitted inhibition curve with a large enough effect; inconclusive means small, poorly fitted or top-dose-only effect; inactive means no such curve, though single readings can be large or run the other way;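 further: potency means the concentration at half of the fitted maximal effect; 0% = vehicle wells and -100% = peptide control; nearly all actives have a fitted effect of over 45% in size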
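AMA1 (3D7) with his tag at 25 nM final met compounds first, then biotinylated RON2 peptide at 25 nM; detection used donor plus acceptor beads, 10 µg/mL apiece, read by AlphaScreen after 30 min at room temperature.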
Lassa entry inh: Lassa virus entry inhibition | AID 540256 | hit rate 1.2% among 300,000 | Lassa virus pseudotype entry inhibition, cell reporter | Potency, µM (series often up to 37.9 µM), inactives show at the top dose activity change, negative = inhibition, hits mostly inhibitors; calls by dose curve; tested in HEK293 cells; further: potency means the concentration at half of the fitted maximal effect; on the % scale 0 is the no-effect control and ±100 the full control effect; nearly all actives have a fitted effect of over 50% in size
MARV entry inh: inhibitors of Marburg virus binding or cell entry | Marburg virus pseudotyped entry inhibition, cell reporter | Potency, µM (doses to about 37.8 µM), without a hit: top-dose activity change, negative = inhibition, hits mostly inhibitors | hit rate 1.8% among 300,000; calls by dose curve; tested in HEK293 cells; further: potency means the concentration at half of the fitted maximal effect; on the % scale 0 is the no-effect control and ±100 the full control effect
Cycloheximide cs: counter-screen for Shiga toxin inhibitors: cycloheximide protein synthesis inhibition; cell reporter, cycloheximide protein synthesis inhibition counterscreen; max response, %; AID 2314; hit rate 12% among 300,000; in the data active means max response mostly above about 13%, no sharp cut-off; inactive means mostly below about 14%; further: read at 38.3 µM for the half of the compounds with a filed dose; 0% is about no effect
* = called active by the depositor; ? = inconclusive; . = no result shown; ! = a repeat was not active; [ ] = remark or other dose.

SMILES | Shiga inhibitor | AMA1 RON2 block | Lassa entry inh | MARV entry inh | Cycloheximide cs
COc1ccc(/C=C/C(=O)c2ccccn2)cc1 | 43 | -7% | -5%[46.1 µM] | -8%[46.1 µM] | 24*
COc1ccccc1N/N=C1\COC(C)(C)CC1=O | 137* | ? | 8% | 28%[46.1 µM] | 34*
CC(/C=N\NC(=O)c1ccc2c(c1)OCO2)c1ccccc1 (stereo not drawn) | 46* | 81% | . | . | 27*
O=C(COC(=O)c1ccccc1Nc1cccc(C(F)(F)F)c1)NCc1ccco1 | 36 | -30% | ? | 2%[46.1 µM] | 17*
Nc1c(C(=O)c2ccccc2)oc2ccc([N+](=O)[O-])cc12 | 41* | -6% | . | . | 26*
Cc1cc([N+](=O)[O-])ccc1NC(=O)c1ccco1 | -3 | 0% | -6% | 19%[46.1 µM] | -1
O=C(COC(=O)c1n[nH]c2ccccc12)Nc1ccc([N+](=O)[O-])cc1 | 23* | -10% | ? | 20% | 10
C=CCNCCOCCOc1ccccc1-c1ccccc1 | 97* | -4% | . | . | 20*
CC(C)Cn1c(=O)c2sccc2n2c(CCCC(=O)Nc3ccc(Cl)cc3)nnc12 | . | . | 21%[46.1 µM] | . | .
Cc1cc(=O)oc2cc(OCC3CC(c4ccc(Br)cc4)=NO3)ccc12 (stereo not drawn) | 7 | -3% | -4% | ? | 2
Cc1cc(NC(=O)CSc2nnc(-c3cccnc3)n2Cc2ccccc2)no1 | -11 | 0% | ? | 6% | 1
O=C(CCS(=O)(=O)c1ccccc1)Nc1nc2ccc(F)cc2s1 | . | 9% | -8% | -10% | .
CC(=O)Nc1ccc(C(=O)CSc2nnnn2C)cc1 | -3 | -7% | 19% | 17%[46.1 µM] | -1
COc1ccc(OCC(=O)N/N=C(\CCC(=O)O)c2cccs2)cc1 | -2 | 51% | ? | 17%[46.1 µM] | -2
Cc1ccccc1OCCC(=O)OCC(=O)Nc1ccc(N2CCOCC2)cc1 | 12 | -25% | -19% | 1% | 14*
Cc1ccc(S(=O)(=O)CC(=O)N2CCN(c3ccccc3F)CC2)cc1 | -5 | -2% | 12% | 10% | 4
COc1ccc(N2CCN(S(=O)(=O)c3ccc(F)c(C(=O)Nc4ccccc4Cl)c3)CC2)cc1 | . | . | -19%[46.1 µM] | . | .
CCC(C)NCC(=O)Nc1cc(S(=O)(=O)N(CC)c2ccccc2)ccc1Cl (stereo not drawn) | 16 | 12%[11.6 µM] | ? | 21µM* | 3
COc1ccc(Br)cc1CNC(=O)c1cc(=O)[nH]c2ccc(S(=O)(=O)N3CCCCC3)cc12 | . | . | -15%[46.1 µM] | . | .
Cc1cc2nc(-c3ccccn3)c(-c3ccccn3)nc2cc1C | 30 | . | . | . | 18*
CC(C)(C)OC(=O)N(c1cccc2cccnc12)S(=O)(=O)c1ccccc1Br | -9 | . | . | . | 9
CCOc1ccccc1C(=O)N[C@H](C(=O)OCc1cc([N+](=O)[O-])cc2c1OCOC2)C(C)C | 12 | ? | ? | 11µM* | 3
Cc1ccc(S(=O)(=O)NCC(=O)OCC(=O)NCc2cccs2)cc1 | . | -4% | 0% | ? | .
Cc1ccc(C)c(N(C)C(=O)CCNC(=O)Cn2cnc3ccccc3c2=O)c1 | . | . | 2%[46.1 µM] | . | .
CC(C)c1ccc(C2NC(=O)c3ccccc3O2)cc1 (stereo not drawn) | 101* | -2% | 8% | ? | 19*
SMILES | Shiga inhibitor | AMA1 RON2 block | Lassa entry inh | MARV entry inh | Cycloheximide cs
COc1ccc(C(C)NC(=O)CN(c2cc(OC)ccc2OC)S(=O)(=O)c2ccccc2)cc1 (stereo not drawn) | . | . | 1%[46.1 µM] | -16%[46.1 µM] | .
O=c1cc(-c2ccco2)oc2ccccc12 | . | -6% | 11%[46.1 µM] | 22%[46.1 µM] | .
Cc1c(Cl)cccc1NC(=S)NCCc1ccccn1 | -14 | 6% | -28% | 2%[14.2 µM] | 0
c1ccc(-c2nc(-c3nccc4ccccc34)oc2-c2ccccc2)cc1 | 74* | 1% | . | . | 46*
Cn1cc(Cl)c(C(=O)NC2CCCCCC2)n1 | 23* | 3% | 9% | ? | 14*
CCCCNC(=O)c1cc(-c2ccc3c(c2)OCO3)on1 | 57* | -8% | ? | -12%[46.1 µM] | 38*
NNC(=O)C(=O)Nc1ccc(O)cc1 | 71 | 42% | . | . | 23*
CCNC(=O)N1CCC(n2nccc2NC(=O)CCOc2ccccc2)CC1 | -2 | -1% | . | . | -2
CC(C)CCNc1nc2c(S(=O)(=O)c3ccc(Br)cc3)nnn2c2ccsc12 | . | . | 10%[46.1 µM] | . | .
Cc1ccc(-c2nc3ccc(Cl)cc3n2OC(C)C(=O)O)cc1 (stereo not drawn) | 83* | -3% | . | . | 36*
CC(=O)c1ccc(NC(=O)Nc2ncn(Cc3cccc(C)c3)n2)cc1 | 22 | 0% | 0.65µM* | 8% | -3
CNS(=O)(=O)c1ccc(NC(=O)c2ccccn2)cc1 | 23* | -7%[2.32 µM] | ? | ? | 63*
CNCCCN1c2ccccc2CCc2ccccc21 | -12 | -5% | -12% | 1.3µM* | -4
Brc1ccc(CN2C3=NCCCN3c3ccccc32)cc1 | -13 | -11% | ? | 10µM* | -7
O=C(OCCCOc1ccc(F)cc1)c1ccc(O)cc1O | 21 | 11% | -7% | -1% | 21*
COCCN(C(=O)Cc1cccs1)c1nnc(-c2ccncc2)s1 | 22 | -12% | -2% | -7%[46.1 µM] | 6
CN(C)CCCN1c2ccccc2Sc2ccccc21 | -14 | -13% | ? | 18µM* | -3
CC(C)c1ccc(-c2cc(C(=O)N3CCOCC3)c3cc(Br)ccc3n2)cc1 | 9 | -29% | -16% | -20% | 5
Nc1ncnc2c1cnn2-c1ccccc1 | 91*! | 7% | 0% | 24% | 29*
COC(=O)c1cc(Br)ccc1NC(=O)CSCc1c(C)noc1C | . | -9% | . | . | .
CCOc1ccc(NC(C)=O)cc1 | -1 | -11% | . | . | 2
Cc1ccc(N2CCN(C(=O)c3cc(COc4c(C)cccc4C)on3)CC2)c(C)c1 | -30 | -13% | 0% | -8% | 8
Cc1ccc(CCN=c2c([N+](=O)[O-])nn(-c3ccccc3)n2O)cc1 | 23 | -27% | -2% | 2%[46.1 µM] | 7
Cc1ccc(S(=O)(=O)N2CCN(C(=O)CC(C)C)CC2)cc1 | 81* | 5% | ? | 15%[46.1 µM] | 32*
COc1cc(C(=O)NNC(=O)c2cccc(Cl)c2)ccc1OCC(=O)N1CCOCC1 | . | 25% | 5% | -1% | .
SMILES | Shiga inhibitor | AMA1 RON2 block | Lassa entry inh | MARV entry inh | Cycloheximide cs
COc1cccc(/C=N/NC(=O)C[n+]2ccccc2)c1O | -1 | -43% | -2% | 0% | -1
CN1/C(=C/c2cc[n+](C)c3ccccc23)C=Cc2ccccc21 | -11 | -27% | ? | 4µM* | 2
Nc1nc(-c2ccc(Cl)cc2)nnc1-c1ccc(Br)cc1 | 96* | -22% | 9%[46.1 µM] | ? | 52*
C=CCc1ccc(OCCCCN2CC(C)CC(C)C2)c(OC)c1 (stereo not drawn) | 1 | ? | ? | 7.1µM* | 0
COc1ccc(-n2ncc3c(NC4CCCC4)ncnc32)cc1 | . | . | -4%[46.1 µM] | . | .
CSc1ncc2c(n1)-c1ccccc1N(Cc1ccccc1)S2(=O)=O | . | . | 7%[46.1 µM] | . | .
O=C(O)c1cnn(-c2nc(-c3ccc(F)cc3)cs2)c1C(F)(F)F | 73* | -3% | -8%[46.1 µM] | ? | 15
COc1cc(C)nc(Oc2ccc(=O)[nH]n2)n1 | 42 | 0% | 6% | ? | 22*
